Results on 16 compounds are retold here after ChEMBL document CHEMBL1961873, “Compounds: GSK PKIS; Assays: Nanosyn kinase panel” (2012).

Structures are written as SMILES. Where “and” joins values, the source holds several entries; their conditions need not be identical. Identical values can stand only once.

Assay [1] has as its target CDK3/Cyclin E (Homo sapiens) (UniProt P24864+Q00526). The conditions noted are these: at 1 µM.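 Also: each figure is a mean percent inhibition of the CDK3/cyclin E complex.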
The target of assay [2] is Cyclin-dependent kinase 4 (Homo sapiens) (UniProt P11802). Particulars: at 0.1 µM.
Chain of Cyclin-dependent kinase 4 (Homo sapiens) (P11802 whole entry): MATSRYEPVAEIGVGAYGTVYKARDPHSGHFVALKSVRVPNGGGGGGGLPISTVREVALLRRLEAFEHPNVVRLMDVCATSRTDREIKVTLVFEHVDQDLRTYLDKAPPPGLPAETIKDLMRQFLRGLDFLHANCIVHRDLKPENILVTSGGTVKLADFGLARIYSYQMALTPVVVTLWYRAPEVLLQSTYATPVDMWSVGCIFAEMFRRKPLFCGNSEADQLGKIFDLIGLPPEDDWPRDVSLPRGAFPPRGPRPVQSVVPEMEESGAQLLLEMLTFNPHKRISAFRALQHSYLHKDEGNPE
The target is the same in assay [3]. The conditions noted are these: at 1 µM.
For assay [4], the target named is Cyclin-dependent kinase 5 (Homo sapiens) (UniProt Q00535). The conditions noted are these: at 0.1 µM.
Chain of Cyclin-dependent kinase 5 (Homo sapiens) (Q00535 whole entry, looked up): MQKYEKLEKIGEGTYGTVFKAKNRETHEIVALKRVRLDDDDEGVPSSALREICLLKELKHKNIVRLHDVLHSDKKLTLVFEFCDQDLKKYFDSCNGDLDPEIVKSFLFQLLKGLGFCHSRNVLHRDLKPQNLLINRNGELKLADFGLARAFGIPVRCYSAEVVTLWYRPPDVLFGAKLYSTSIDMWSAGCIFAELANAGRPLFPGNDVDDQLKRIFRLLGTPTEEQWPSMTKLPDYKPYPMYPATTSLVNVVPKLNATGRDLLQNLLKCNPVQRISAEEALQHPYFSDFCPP
Assay [5] has the same target. The conditions noted are these: at 1 µM.
The target of assay [6] is Cyclin-dependent kinase 6 (Homo sapiens) (UniProt Q00534). Particulars: at 0.1 µM.
Chain of Cyclin-dependent kinase 6 (Homo sapiens) (Q00534 whole entry): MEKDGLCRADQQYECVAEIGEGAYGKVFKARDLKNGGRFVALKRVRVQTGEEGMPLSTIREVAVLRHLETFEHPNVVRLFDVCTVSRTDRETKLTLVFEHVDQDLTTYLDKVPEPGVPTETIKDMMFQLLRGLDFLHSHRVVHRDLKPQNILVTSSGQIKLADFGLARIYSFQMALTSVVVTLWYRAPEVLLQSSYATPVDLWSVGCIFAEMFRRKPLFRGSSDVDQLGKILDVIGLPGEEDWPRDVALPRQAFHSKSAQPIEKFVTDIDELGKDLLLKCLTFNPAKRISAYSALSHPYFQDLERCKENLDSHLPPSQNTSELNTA
Assay [7] shares this target. Particulars: at 1 µM.
For assay [8], the target named is Dual specificity protein kinase CLK2 (Homo sapiens) (UniProt P49760). Particulars: at 0.1 µM.
Chain of Dual specificity protein kinase CLK2 (Homo sapiens) (P49760 whole entry, looked up): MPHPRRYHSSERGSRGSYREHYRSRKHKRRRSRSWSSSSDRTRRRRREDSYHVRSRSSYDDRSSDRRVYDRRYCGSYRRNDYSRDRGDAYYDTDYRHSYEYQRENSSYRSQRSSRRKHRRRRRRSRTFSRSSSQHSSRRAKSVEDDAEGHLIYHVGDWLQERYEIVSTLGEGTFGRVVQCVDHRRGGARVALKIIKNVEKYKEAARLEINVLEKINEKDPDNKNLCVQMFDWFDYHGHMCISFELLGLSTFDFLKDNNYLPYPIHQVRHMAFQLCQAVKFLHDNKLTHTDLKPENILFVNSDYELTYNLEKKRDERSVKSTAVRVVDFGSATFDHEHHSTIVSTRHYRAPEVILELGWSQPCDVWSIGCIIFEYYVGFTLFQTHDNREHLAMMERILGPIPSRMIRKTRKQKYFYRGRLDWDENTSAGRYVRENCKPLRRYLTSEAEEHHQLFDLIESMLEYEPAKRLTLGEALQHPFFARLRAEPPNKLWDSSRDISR
For assay [9] the target is unchanged. Particulars: at 1 µM.
Assay [10] concerns the target Dual specificity protein kinase CLK3 (Homo sapiens) (UniProt P49761). The conditions noted are these: at 0.1 µM.

Chain of CDK3/Cyclin E (Homo sapiens) (P24864 whole entry, looked up): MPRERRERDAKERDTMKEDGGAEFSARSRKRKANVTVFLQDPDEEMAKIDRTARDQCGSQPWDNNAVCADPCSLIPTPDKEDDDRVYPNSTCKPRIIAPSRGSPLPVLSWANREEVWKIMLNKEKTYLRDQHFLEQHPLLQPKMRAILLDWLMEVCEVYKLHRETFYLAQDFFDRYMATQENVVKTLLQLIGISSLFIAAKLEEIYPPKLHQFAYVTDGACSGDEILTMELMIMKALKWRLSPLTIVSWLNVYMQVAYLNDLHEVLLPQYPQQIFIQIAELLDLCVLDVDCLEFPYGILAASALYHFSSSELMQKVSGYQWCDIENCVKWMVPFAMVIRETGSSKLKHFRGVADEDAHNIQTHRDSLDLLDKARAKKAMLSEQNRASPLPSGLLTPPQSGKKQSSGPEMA
Chain of CDK3/Cyclin E (Homo sapiens) (Q00526 whole entry, looked up): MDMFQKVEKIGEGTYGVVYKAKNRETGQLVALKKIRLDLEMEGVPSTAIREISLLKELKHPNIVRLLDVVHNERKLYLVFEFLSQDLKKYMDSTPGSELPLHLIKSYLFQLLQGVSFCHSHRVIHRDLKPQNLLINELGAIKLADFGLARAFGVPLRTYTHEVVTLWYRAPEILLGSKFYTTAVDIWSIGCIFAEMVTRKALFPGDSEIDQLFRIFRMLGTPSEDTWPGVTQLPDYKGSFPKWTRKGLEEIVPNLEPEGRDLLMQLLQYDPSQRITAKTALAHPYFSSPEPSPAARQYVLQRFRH
Chain of Dual specificity protein kinase CLK3 (Homo sapiens) (P49761 whole entry, looked up): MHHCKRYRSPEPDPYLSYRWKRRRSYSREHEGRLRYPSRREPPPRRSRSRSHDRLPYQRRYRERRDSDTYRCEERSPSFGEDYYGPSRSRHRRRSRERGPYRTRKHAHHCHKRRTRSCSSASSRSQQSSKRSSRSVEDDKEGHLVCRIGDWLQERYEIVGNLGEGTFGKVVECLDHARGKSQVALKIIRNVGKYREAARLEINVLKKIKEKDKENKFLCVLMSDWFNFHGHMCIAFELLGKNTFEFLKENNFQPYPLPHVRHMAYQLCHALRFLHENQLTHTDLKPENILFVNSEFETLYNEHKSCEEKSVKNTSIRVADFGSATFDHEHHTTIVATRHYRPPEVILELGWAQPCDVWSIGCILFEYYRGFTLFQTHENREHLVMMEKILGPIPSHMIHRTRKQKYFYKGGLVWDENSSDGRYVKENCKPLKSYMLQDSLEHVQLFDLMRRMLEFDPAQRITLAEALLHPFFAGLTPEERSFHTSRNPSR

As usually defined, the inhibition is the change of the read-out against control, counted positive when it falls. Consider `NS(=O)(=O)c1ccc(N/N=C2\C(=O)Nc3ccc(C(=O)NCc4ccncc4)cc32)cc1`, for which the inhibition in assay [1] was found to be 96.3%; in assay [2] it was 14%; in assay [3], 52.3%; in assay [4], 47.7%; in [5], 79.1%; in assay [6] it was 8.64%. Also, the inhibition in assay [7] came to 58.6%; in assay [8] it was 2.87%; in assay [9], 36.8%; in assay [10], 1.92%.

For `CNC(=O)c1sc(-n2cnc3cc(OC)c(OC)cc32)cc1OCc1ccccc1C(F)(F)F`, the inhibition in assay [1] was -1.01%; in assay [2], 1.64%; in assay [3], 3.5%; in assay [4], 0.36%; in [5] it was 1.5%; in [6], -0.46%. For the same compound, the inhibition is 1.53% in [7], 1.74% in assay [8], -1.57% in [9] and 0.24% in assay [10].

With `N#Cc1ccc2c(-c3ccnc(NC4CC4)n3)c(-c3ccc(F)cc3)nn2c1`, the inhibition in assay [1] was -1.23%; in [2] it was -0.21%; in assay [3] it was 1.61%; in [4], -0.1%; in [5] it was -0.13%; in assay [6], -1.07%. Further, the inhibition was 2.32% in [7], -0.43% in [8], -1.71% in [9] and -0.22% in assay [10].

Take `COc1cc2c(cc1Nc1nc(Nc3cccc(F)c3C(N)=O)c3cc[nH]c3n1)N(C(=O)CN1CCN(C(C)C)CC1)CC2`: the inhibition in assay [1] was -0.76%; in assay [2], 1.15%; in assay [3] it was 1.2%; in [4] it was 0.64%; in [5], 0.27%; in assay [6], -4.06%. Moreover, the inhibition in [7] is -0.78%; in [8], 6.86%; in assay [9] it was 45.4%; in assay [10] it was 0.88%.

With `COC(=O)Nc1nc2cc(Oc3ccc(NC(=O)Nc4ccccc4)cc3)ccc2[nH]1`, the inhibition is -3.23% in [1]; 0.66% in assay [2]; 1.41% in assay [3]; 0.28% in assay [4]; 0.86% in assay [5]; 0.73% in assay [6]. Also, the inhibition was -1.23% in assay [7], 1.75% in assay [8], -1.36% in assay [9] and 1.37% in assay [10].

With `Nc1ncnc2occ(-c3ccc(NC(=O)Nc4cc(C(F)(F)F)ccc4F)cc3)c12`, the inhibition in [1] is 26.3% and 17%; in assay [2], 2.18% and -1.12%; in assay [3], 7.72% and 1.95%; in [4] it was 2.15% and 1.3%; in assay [5], 10.4% and 4.77%; in assay [6] it was 2.49% and -1.62%. For the same compound, the inhibition in [7] is 6.94% and -0.12%; in assay [8], -0.16% and 0.05%; in [9], 2.32% and 0.92%; in assay [10] it was -0.08% and 0.74%.

With `CNC(=O)c1cncc(/C=C/c2ccccc2C)c1`, the inhibition in [1] was 0.23%; in [2] it was 1.9%; in [3], 7.47%; in assay [4], 4.11%; in assay [5] it was 10.4%; in assay [6], 3.69%. Further, the inhibition in assay [7] was 4.46%; in assay [8], 2.83%; in [9] it was 2.46%; in assay [10], 1.79%.

As for `Fc1cccc(COc2ccc(Nc3ncncc3C#Cc3ccccc3)cc2Cl)c1`, the inhibition was -2.37% in assay [1]; 2.27% in assay [2]; 2.61% in [3]; 1.02% in [4]; 1.31% in [5]; 3.3% in assay [6]. For the same compound, the inhibition in [7] is 2.89%; in assay [8], 1.45%; in [9] it was 2.09%; in [10] it was 2.41%.

In the case of `CN1CCC(C(=O)Nc2n[nH]c3nc(-c4ccc(O)cc4)c(Br)cc23)CC1`, the inhibition in assay [1] is 56.1% and 53.4%; in assay [2], 48% and 51.8%; in [3], 76.6% and 78.3%; in assay [4] it was 0.17% and 1.86%; in assay [5] it was 13.3% and 11.5%; in [6], 36.9% and 34.2%. Besides, the inhibition in [7] was 76.5% and 74%; in [8] it was 2.03% and 1.85%; in assay [9] it was 3.04% and 2.87%; in assay [10], -1.53% and 0.88%.

As for `Fc1ccc(Nc2nccc(-c3c(-c4ccc(C(F)(F)F)cc4)nn4ncccc34)n2)cc1F`, the inhibition was -0.37% in [1]; 2.28% in assay [2]; 2.36% in [3]; 0.28% in assay [4]; 0.64% in assay [5]; 1.44% in assay [6]. The inhibition in assay [7] was 1.37%; in assay [8], 2.15%; in assay [9], 1.63%; in assay [10], 2.2%.

On to `NS(=O)(=O)c1ccc(N/N=C2\C(=O)Nc3cccc(CCc4ccncc4)c32)cc1`, for which the inhibition came to 63.6% in assay [1]; 14% in assay [2]; 29.4% in assay [3]; 19.4% in assay [4]; 38.5% in assay [5]; 36.6% in assay [6]. Besides, the inhibition is 56.2% in assay [7], 0.9% in assay [8], 4.17% in [9] and 0.97% in assay [10].

For `COC(=O)Nc1nc2ccc(Oc3ccc(NC(=O)Nc4cc(C(F)(F)F)ccc4F)cc3)cc2s1`, the inhibition in [1] is -0.71%; in assay [2], 0.7%; in assay [3] it was 2.02%; in assay [4] it was 0.77%; in assay [5], 1.66%; in assay [6] it was 0.38%. Besides, the inhibition in assay [7] amounted to 2.05%; in [8] it was 0.47%; in assay [9] it was 3.04%; in assay [10] it was 0.06%.

With `O=C(O[C@H]1CN[C@H](C#Cc2cc3ncnc(Nc4ccc(OCc5cccc(F)c5)c(Cl)c4)c3s2)C1)N1CCOCC1`, the inhibition in [1] is -3.23%; in assay [2] it was 2.11%; in assay [3], 2.33%; in assay [4], 0.49%; in assay [5], -0.57%; in [6], 1.23%. For the same compound, the inhibition in assay [7] is -0.42%; in assay [8] it was -0.15%; in assay [9], -0.4%; in assay [10] it was 2.68%.

As to `CCCNc1cccc(-n2ncc3c(N/N=C/c4ccncc4)ncnc32)c1`, the inhibition in [1] was 9.63%; in assay [2] it was 0.2%; in [3] it was 9.54%; in assay [4], 1.35%; in assay [5] it was 12.6%; in assay [6], 3.25%. In addition, the inhibition came to 10.1% in assay [7], 3.08% in assay [8], 10.9% in [9] and 0.61% in assay [10].

In the case of `CCN1CCC(C(=O)Nc2n[nH]c3nnc(-c4cccc(F)c4F)cc23)CC1`, the inhibition came out at 16.7% in assay [1]; 5.92% in assay [2]; 36.6% in assay [3]; 2.96% in [4]; 14.1% in [5]; 5.64% in assay [6]. Moreover, the inhibition in assay [7] is 28.9%; in assay [8], -0.21%; in assay [9], 2.56%; in assay [10] it was 1.25%.

As to `O=C(Nc1n[nH]c2nnc(-c3cccnc3)cc12)C1CC1`, the inhibition was found to be 81.4% in assay [1]; 13.7% in assay [2]; 56.1% in assay [3]; 27.2% in assay [4]; 69.2% in [5]; 19.7% in [6]. In addition, the inhibition in assay [7] came to 64.6%; in assay [8] it was 5.98%; in assay [9], 43.4%; in assay [10] it was 0.24%.
